Source: PubChem BioAssay AID430 (Sanford-Burnham Center for Chemical Genomics, 2006)
Screen size: about 63,000 compounds; about 1,100 (1.7%) were called active. Shown is part of a subset that was picked to be rich in actives. Potency and affinity values are given separately. A number with no mark means an inactive call. Rule as the data show it: active = cytotoxicity above about 50%; inactive = the rest.

Test: cytotoxicity in HPDE-C7 cells, cell-based, fluorescence, HTS (AID 430);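 also: cells exposed to compound for 48 hours before viability readout; 0% = vehicle and 100% = reference cytotoxic drug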
Conditions: HPDE-C7 pancreatic duct cells viability, at 10 µM, active compounds read high

| SMILES | cytotoxicity |
| --- | --- |
| CC1=CC(=C(C#N)c2nc3ccccc3s2)C=C(C)N1Cc1ccco1 | 10.5% |
| COC(=O)c1ccccc1OC(=O)c1ccc(Br)o1 | 7.5% |
| CCn1cc(C(=O)NCCCN(C)c2ccccc2)c(=O)c2cc(S(=O)(=O)N(C)C)ccc21 | 10.5% |
| O=C(O)CCC(=O)c1ccc2c(c1)OCCO2 | 0% |
| CCOC(=O)N1CCN(c2c(N3CCC(N4CCCCC4)CC3)c(=O)c2=O)CC1 | 10.5% |
| COc1cccc(C2=NOC(C(=O)NCc3ccco3)C2)c1 (configuration not stated) | 40.7% |
| O=C(NCC1CCCO1)C1CC(=O)N(c2ccc(F)c(Cl)c2)C1 (configuration not stated) | 3.4% |
| N#Cc1ccsc1NC(=O)CSc1ncn[nH]1 | -0.1% |
| CC(=O)C1=C(C)NC(SCC(=O)c2ccc(Cl)cc2Cl)=C(C#N)C1c1ccco1 (configuration not stated) | 40.9% |
| CCN1C(=O)c2cccc3c(NC(=O)c4ccc5c(c4)OCCO5)ccc1c23 | 84.7% (active) |
| CCOc1ccccc1-c1nn2c(Cc3ccccc3)nnc2s1 | -4.2% |
| COc1ccc(C(CC(=O)O)NC(=O)COc2ccccc2)cc1OC (configuration not stated) | -11.8% |
| Cc1cccc(-n2nnc(C(=O)Nc3ccc(F)cc3)c2N)c1 | 15.2% |
| CCOC(=O)c1ccc(Oc2nc(NC)nc(SC)n2)cc1 | -15.9% |
| O=C(CCCCn1c(=S)[nH]c2ccsc2c1=O)NCc1ccco1 | -3% |
| O=C(O)COc1ccc(C(=O)Cc2ccc3c(c2)OCCCO3)c(O)c1 | -8.7% |
| Cc1cccc(N2C(=O)SC(N(C)c3ccccc3)C2=O)c1 (configuration not stated) | -8.6% |
| O=c1[nH]c2ccccc2cc1-c1noc(-c2cccnc2)n1 | 6.4% |
| COc1cccc(C=Nc2cc(C)on2)c1O | -3.2% |
| Cc1cc(C)cc(N2C(=O)C3C4C=CC(C4)C3C2=O)c1 (configuration not stated) | -5.5% |
| O=C(Cc1cn2ccsc2n1)Nc1nc2c(s1)CCCC2 | 6.8% |

| SMILES | cytotoxicity |
| --- | --- |
| N#C/C(C(N)=O)=c1/ccc2c(c1)N1C3=C(CCCC3)CC3CCCCC31N=2 (configuration not stated) | 77.9% (active) |
| Cc1ccc(/C(O)=C2/C(=O)C(=O)N(Cc3cccnc3)C2c2ccccn2)cc1 (configuration not stated) | 10.4% |
| COc1ccccc1NC(=O)N(Cc1ccco1)Cc1cc2cc(C)cc(C)c2[nH]c1=O | 59.5% (active) |
| O=C(Cc1cccs1)NCc1ccco1 | 5.7% |
| COc1cc2c(=O)n(Cc3ccccc3)c(=O)n(CC(=O)C(C)(C)C)c2cc1OC | -17.8% |
| Cc1ccc(-c2c3c(=O)n(C)c(=O)n(C)c3cn2Cc2ccccn2)cc1 | -3.1% |
| Nc1nc(-c2ccccc2)cc(C(F)(F)F)n1 | -0.7% |
| O=c1c2c3nc4ccccc4nc3n(/N=C/c3cccs3)c2ncn1-c1ccccc1 | -19.9% |
| COC(=O)Nc1nc2ccc(C(=O)c3ccccc3)cc2[nH]1 | 69.2% (active) |
| Cc1ccc2c(c1)-c1c(ssc1=S)C(C)(C)N2C(=O)CSc1nncn1C | -1.2% |
| COc1ccc(-c2nnc(NC(=O)C(C)C)o2)cc1 | -7.7% |
| COCCNC(=O)c1c(N)n(/N=C/c2cccs2)c2nc3ccccc3nc12 | 42.8% |
| c1coc(-c2nc(-c3ccco3)c(-c3ccco3)nc2-c2ccco2)c1 | -9.1% |
| O=C(COC(=O)c1ccccc1NC(=O)c1ccco1)Nc1ccc2c(c1)OCO2 | -13.5% |
| CC(C)Cn1c(CN2CCN(c3ccccc3F)CC2)nc2c1c(=O)[nH]c(=O)n2C | -0.6% |
| Cc1ccc(-c2noc(COc3ccccc3C)n2)cc1 | -19.6% |
| CCc1cc2c(N3CCCCC3)ncnc2s1 | -21.8% |
| COC(=O)c1ccc(CSc2nnc(NCc3ccccc3)s2)o1 | -3.1% |
| Cc1ccccc1-c1nn2c(-c3ccccc3)nnc2s1 | -0.8% |
| CCCCCCC1CC(CSc2ncn[nH]2)OC1=O (configuration not stated) | 6.8% |
| CN(C)/C=C1\N=C(c2ccc3c(c2)OCO3)OC1=O | -1.7% |

| SMILES | cytotoxicity |
| --- | --- |
| O=C(c1cc2ccccc2cc1OCC(O)CN1CCCCC1)N1CCCCC1 (configuration not stated) | -0.7% |
| COc1ccc(-c2oc3ncn4nc(Cc5ccccc5)nc4c3c2-c2ccc(OC)cc2)cc1 | 62.3% (active) |
| CN(C(=O)c1cccc(C#N)c1)c1nnc(-c2ccccn2)s1 | -2% |
| CCn1cc(C(=O)NC2CCCCCC2)c2cc(OC)c(OC)cc2c1=O | -1.3% |
| Cc1ccc(/C=c2/sc3nnc(-c4ccccc4Cl)n3c2=O)o1 | 69.7% (active) |
| CC(C)[C@H](NC(=O)OC(C)(C)C)c1nnc(S(=O)(=O)Cc2c(F)cccc2Cl)o1 | -7.3% |
| CCOC(=O)N1CCN(Cc2cc(=O)oc3ccc4ccccc4c23)CC1 | 14.3% |
| O=C(NCc1ccc(F)cc1)c1noc2c1CCCC2 | -10.3% |
| CCn1c(=N)c(C(N)=O)cc2c(=O)n3cccc(C)c3nc21 | 3.5% |
| Cc1cccc(N(CC(=O)NC2CCCC2)C(=O)CS(=O)CC(=O)Nc2ccc3c(c2)OCO3)c1 (configuration not stated) | 0.1% |
| COC(=O)c1ccccc1NC(=O)c1ccc(-c2ccccc2F)o1 | 88.4% (active) |
| CCOC(=O)c1ccc(NC(=O)CCc2nc(-c3ccc(Cl)cc3)no2)cc1 | -3.7% |
| Cn1c(NCCCN2CCOCC2)nc2c1c(=O)n(Cc1ccc(Cl)c(Cl)c1)c(=O)n2C | 44% |
| N#CC1=C(N)n2c(s/c(=C\c3ccco3)c2=O)=C(C#N)C1c1ccco1 (configuration not stated) | 12.3% |
| CCc1c(C)nc2ncnn2c1NCCc1ccc(OC)c(OC)c1 | 4.7% |
| COc1ccc(Cc2nc(-c3cccs3)no2)cc1OC | 5.9% |
| CC(=O)Oc1c(S(=O)(=O)c2ccc(C)cc2)c(C)nn1C(C)(C)C | 12.6% |
| Cc1ccc(-c2ccc(=O)n(CCC(=O)NCCN3CCCCC3C)n2)cc1 (configuration not stated) | 5.1% |
| CCOCc1nnc(NC(=O)CSCc2ccccc2)s1 | -3.4% |
| COc1cc(/C=N/n2nnnc2N)ccc1O | 3.8% |
